Screening results (PubChem BioAssay)
Only some compounds are listed: those with a hit (about 9% of all), similar ones and a draw of the others.
JMJD2A Tudor inh: qHTS Assay for Inhibitors of JMJD2A-Tudor Domain | 4.4% of 390,000 active | AID 504339, 2011 | Lysine-specific demethylase 4A (Homo sapiens), O75164 | Potency, µM (top dose mostly 114 µM), hits mostly inhibitors | AlphaScreen JMJD2A-Tudor / H3K4me3 peptide binding; further: nearly all actives have a fitted effect of over 50% in size
HP1b chromo inh: HTS for Inhibitors of HP1-beta Chromodomain Interactions with Methylated Histone Tails; Chromobox protein homolog 1 (Homo sapiens), P83916; AlphaScreen HP1-beta / biotin-H3K9me3 peptide binding; Potency, µM (titrated, usually from 114 µM), usual class: inhibitors; 0.56% of 390,000 active; further: nearly all actives have a fitted effect of over 70% in size
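Compound inhibition of the preformed complex between 50 nM HP1-beta and 50 nM biotinylated H3K9me3 peptide was read by AlphaScreen. Buffer was PBS pH 7.4 with 0.01% Tween-20. Incubations ran 30 min at room temperature, with 10 ug/mL donor/acceptor beads.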
ALOX12 inh: Primary qHTS assay for inhibitors of human arachidonate 12S-lipoxygenase (ALOX12): Round 2; Polyunsaturated fatty acid lipoxygenase ALOX12 (Homo sapiens), P18054; purified 12hLO, xylenol orange hydroperoxide absorbance; Potency, µM (highest dose often 108 µM), most hits filed as inhibitors; 1.1% of 580,000 active; AID 1671190, 2021
Target sequence (P18054 whole entry, looked up): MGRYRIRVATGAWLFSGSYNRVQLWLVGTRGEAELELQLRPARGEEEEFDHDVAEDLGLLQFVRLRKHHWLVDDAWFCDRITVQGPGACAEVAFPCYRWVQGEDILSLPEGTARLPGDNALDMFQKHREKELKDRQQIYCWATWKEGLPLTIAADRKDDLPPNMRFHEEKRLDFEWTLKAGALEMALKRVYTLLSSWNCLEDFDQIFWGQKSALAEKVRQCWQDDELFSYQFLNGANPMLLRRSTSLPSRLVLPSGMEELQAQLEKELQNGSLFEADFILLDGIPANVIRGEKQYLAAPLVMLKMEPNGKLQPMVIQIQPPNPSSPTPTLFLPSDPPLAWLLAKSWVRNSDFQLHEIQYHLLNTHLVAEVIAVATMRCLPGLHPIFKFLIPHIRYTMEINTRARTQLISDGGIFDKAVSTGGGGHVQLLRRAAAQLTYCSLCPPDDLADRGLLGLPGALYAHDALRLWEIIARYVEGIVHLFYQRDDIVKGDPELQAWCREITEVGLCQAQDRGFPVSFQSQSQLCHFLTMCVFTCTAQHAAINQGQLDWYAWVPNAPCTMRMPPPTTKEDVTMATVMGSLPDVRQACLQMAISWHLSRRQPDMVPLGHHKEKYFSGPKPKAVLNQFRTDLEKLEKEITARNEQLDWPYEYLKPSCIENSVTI
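Purified human 12hLO (150 nM final) in 25 mM Hepes, 0.01% Triton X-100, pH 7.0 was preincubated 15 min at room temperature with compound. Then 40 uM arachidonic acid was added, 30 min. Hydroperoxide was read by Fe-XO absorbance ratio 573/405 nm.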
PLK1 PBD inh: qHTS for Inhibitors of PLK1-PDB (polo-like kinase 1 - polo-box domain): Primary Screen. Serine/threonine-protein kinase PLK1 (Homo sapiens), P53350. Plk1 PBD binding of FITC phosphopeptide, fluorescence polarization. Potency, µM, hits mostly inhibitors. 2.8% of 360,000 active. AID 720504, 2013; further: series mostly up to about 57 µM; nearly all actives have a fitted effect of over 65% in size
G9a block: qHTS Assay for Inhibitors of Histone Lysine Methyltransferase G9a; G9a H3K9 monomethylation, AlphaScreen, 2 h; Potency, µM (doses to about 102 µM), most hits filed as inhibitors; 8.8% of 350,000 active; AID 504332, 2011; further: nearly all actives have a fitted effect of over 75% in size
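Using a bead-based AlphaScreen, monomethylated H3K9 product from 2 h room-temperature reactions (G9a 20 nM, peptide 500 nM, SAM 20 uM) was detected with 0.5 ug/mL rabbit anti-H3K9me1 antibody.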
BAZ2B inh: qHTS Assay for Inhibitors of BAZ2B; AID 504333, 2011; AlphaScreen BAZ2B-H3K14Ac peptide displacement; Potency, µM (titrated, usually from 114 µM), most hits filed as inhibitors; 4.4% of 360,000 active; further: nearly all actives have a fitted effect of over 60% in size
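Protein-peptide AlphaScreen: BAZ2B 50 nM, b-H3K14Ac 50 nM, 1x PBS pH 7.4 + 0.01% Tween-20. Preincubation 30 min RT; cpd 30 min RT (top 110 uM); beads 20 min RT, light-protected.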
A number is an active result; n = inactive; u = inconclusive; x = not tested or not shown; [ ] = dose if it differs, or a comment. The call rests on the fitted dose curve; in most records, active means well fitted curve in the direction sought with a large enough effect; inconclusive means small, poorly fitted or top-dose-only effect, or another doubt; inactive means no such curve, though single readings can be large; an effect the other way counts as inactive or inconclusive.

SMILES	JMJD2A Tudor inh	HP1b chromo inh	ALOX12 inh	PLK1 PBD inh	G9a block	BAZ2B inh
COCCOCC1(CNC(=O)c2cccnc2)C[C@@H](O)[C@@H](O)C1 (stereo not given in full)	x	x	n	x	x	x
CC(O)CCC(=O)NCCNC(=O)CCC(C)O (stereo not given)	28µM	n	n	11µM	n	n
COc1cc(C2CC(=O)Oc3c2c(=O)n(C)c2ccccc32)cc(OC)c1OC (stereo not given)	n	u	n	u	n	50µM
COc1ccc(N=C2S/C(=C\c3ccc(Cl)c([N+](=O)[O-])c3)C(=O)N2CCN(C)C)cc1	35.5µM	15.8µM	n	n	u	15.8µM
CCN(CC)c1ccc(NC(=O)/C=C\c2ccccc2Cl)cc1	u	n	u	n	3.5µM	u
O=C(Nc1nnc([C@@H]2C[C@H](O)[C@@H](CO)O2)s1)Nc1cccc(Cl)c1Cl	x	x	n	n	x	x
CCCS(=O)(=O)c1ncc(Cl)c(C(=O)Nc2ccc(S(=O)(=O)Nc3ncccn3)cc2)n1	n	n	n	u	17.8µM	n
Cc1nonc1NC(=O)CSc1ccc(-c2ccccc2)nn1	n	n	n	n	n	n
COc1ccc2c(c1)[N+](C)(C)C(C)(C)C=C2C	18µM	u	32µM	n	u	n
CCC1=NN2C(=N)/C(=C/c3ccc(OS(=O)(=O)c4ccccc4)c(OC)c3)C(=O)N=C2S1	n	n	n	19µM	n	n
CCCc1cc2c(O)ccc(O)c2c(=O)o1	x	x	35µM	x	x	x
N#Cc1ccc(CSc2nnc3[nH]c(=O)cc(N)n23)cc1	n	n	u	u	22µM	n
O=C(CC12CC3CC(CC(C3)C1)C2)N/N=C/c1ccncc1	n	u	n	27µM	n	n
CN(C)CCCOC(=O)c1ccc(Cl)cc1	n	n	n	n	n[12.7 µM]	n
CC#CCn1cc2c3c(cccc31)[C@H](CC(C)C)N[C@H](C(=O)NC1CCCC1)C2	x	x	n	x	x	x
Cc1ccc(-c2cc(O)c3c(c2)CNCCO3)cc1	x	x	n	x	x	x
Cc1cccc(COCC(CC(C)C)N2CCN(C(=O)c3ccc(C(F)(F)F)cc3)CCC2=O)c1 (stereo not given)	n	n	n	n	u	n
CCCCCC(=O)Nc1cccc(C2=NOC3(C2)C[C@@H](C(N)=O)N(C(=O)c2ccc(OC)cc2)C3)c1 (stereo not given in full)	n	n	n	n	n	u
CCOc1ccc(CN2CCNC(=O)C2CC(=O)NCCc2ccccn2)cc1 (stereo not given)	n	n	n	n	56.2µM	n
N#Cc1c(N)oc(-c2cccs2)c1-c1cccs1	u	n	n	n	12.6µM	n
Cc1cc(Cc2cc(C)c(N)cc2C)c(C)cc1N	n	n	n	n	x	35µM
CC(C)NC(=O)c1ccc(N2CCOCC2)nc1	n	n	n	n	n	n
Cc1ccc2nc(-c3ccc(F)cc3)c(Cc3ccccn3)n2c1	x	x	n	n	x	x
COc1ccc(CC(=O)NC(C)c2nnc(SCC(=O)Nc3nc(C)cs3)n2C)cc1 (stereo not given)	n	n	n	n	n	n
CCCCN(C)c1c(C)nc2ccc(C(=O)N3CCN(C(C)=O)CC3)cn12	x	x	n	n	x	x
SMILES	JMJD2A Tudor inh	HP1b chromo inh	ALOX12 inh	PLK1 PBD inh	G9a block	BAZ2B inh
O=C(O)C(c1c[nH]c2cc(F)ccc12)N1CCN(C(c2ccccc2)c2ccccc2)CC1 (stereo not given)	x	x	17.8µM	x	x	x
Cn1c(=O)c2c(nc(CN3CCc4ccccc4C3)n2Cc2ccccc2F)n(C)c1=O	n	n	n	n	18µM	n
COc1ccc(N2C(=O)CC(Sc3nc4ccccc4s3)C2=O)cc1 (stereo not given)	n	n	n	n	25µM	n
O=c1cc(-c2cccc(F)c2)oc2ccccc12	n	n	n	n	x	x
COc1ccc(NC(=O)c2sc3nc(N4CCOCC4)c4c(c3c2N)CC(C)(C)OC4)cc1	n	n	u	n	x	n
CCOc1cc(Br)c(/C=C2/C(=O)N(C)C(=S)N2CC(=O)OC)cc1OC	n	n	n	n	n[12.7 µM]	n
O=C(c1ccc(Br)cc1)N(Cc1nc2ccccc2c(=O)[nH]1)C1CCCC1	n	n	n	n	n	n
CC(C)CN(CC(C)C)C(=O)c1cccc(S(=O)(=O)N2CCc3ccccc32)c1	45µM	n	n	24µM	79µM	n
Nc1ccc(C(=O)Nc2cccc(NC(=O)c3ccc(N)cc3)c2)cc1	u	n	u	27µM	n	n
Clc1cccc(N2CCN(Cc3ccc(Br)o3)CC2)c1	28µM	u	u	n	6.3µM	u
COc1cccc(NC(=O)COC(=O)c2c(C)nn(-c3ccccc3)c2C)c1	n	n	n	n	n[12.7 µM]	u
CCOC(=O)NCC(=O)NCc1ccccn1	x	x	n	x	x	x
CC(OC(=O)CCc1nc2ccccc2[nH]c1=O)c1ccccc1 (stereo not given)	n	n	n	n	n	n
CC(=O)N1CCN(c2ccc(NS(=O)(=O)c3ccc(C)cc3)cc2)CC1	n	n	u	n	45µM	n
O=C(O)/C=C/c1cn(Cc2ccccc2Cl)nc1-c1ccccc1	n[11.4 µM]	n	n	27µM	n	n
O=C(C1=C(O)C(=O)N(CCN2CCOCC2)C1c1ccc(F)cc1)c1cc2ccccc2o1 (stereo not given)	n	n	u	n	35µM	n
CCCCCC(=O)NC(NC(=S)Nc1ccc(S(N)(=O)=O)cc1)C(Cl)(Cl)Cl (stereo not given)	n	n	u	n	u	n
Cc1ccccc1NC(=O)Cc1nc(COC(=O)C(C)C)cs1	n	n	n	n	u	n
Cc1ncc(CO)c(/C=N/NC(=S)Nc2ccc(F)cc2)c1O	40µM	u	40µM	n	n	3.2µM
Cc1cc(C)cc(Oc2cc(NC(=O)c3cn(C)nc3C)cc([N+](=O)[O-])c2)c1	n	n	n	n	n	n
CN(C)C(=O)COc1ccc(Br)cc1	n	n	n	n	n	n
CN(C)C(=O)c1ccc(-c2nc(N3CCOCC3)c3ccccc3n2)cc1	x	x	45µM	x	n[0.501 µM]	x
CCOc1ccccc1NC(=O)COC(=O)C1CCC(=O)N1 (stereo not given)	n	n	n	n	x	x
COc1ccc(OC)c(NC(=S)N(CCc2c(C)[nH]c3ccc(C)cc23)Cc2cccs2)c1	u	n	n	n	45µM	u
CCCC(C(=O)NCc1cccc(Cl)c1)N1Cc2ccccc2C1=O (stereo not given)	n	n	n	x	n	n
CCC(C)N1CCN(C(=O)c2cc(OC)cc(OC)c2)CC1 (stereo not given)	20µM	u	u	n	x	79µM
Cc1ccc(C(C(=O)NC2CCCC2)N(C(=O)c2csnn2)c2cccc(F)c2)o1 (stereo not given)	n	n	n	n	n	n
